Calls of active or inactive are those of the source. The calls were made as follows: active = hit-call score of the fitted dose curve at least 0.9, where 1 is the maximum; inactive = score below 0.9.

Details in all cases: mRNA level, 48 h; actives raise or lower the signal
Read-out in experiment [1]: Interleukin 6 Receptor (IL6R), IL6R (gene 3570)
Nature of the experiment: LTEA_HepaRG_IL6R: Life Technologies and Expression Analysis (LTEA) Assay for Interleukin 6 Receptor (IL6R) using HepaRG (AID 2283510).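 As to AC50: differentiated human HepaRG liver cells in serum-free induction medium; TaqMan qRT-PCR signal normalized to ACTB GAPDH and POLR2A housekeeping genes.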 In short, it runs like this:
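Concentration-response in human liver HepaRG cells: eight concentrations from 100 uM downward by half-logs, 48 h exposure, 0.5% DMSO vehicle. IL6R mRNA change measured by qRT-PCR and fitted in both directions relative to vehicle.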

Read-out in experiment [2]: Potassium channel subfamily K member 1 (KCNK1), KCNK1 (gene 3775)
In words: LTEA_HepaRG_KCNK1: Life Technologies and Expression Analysis (LTEA) Assay for Potassium channel subfamily K member 1 (KCNK1) using HepaRG (AID 2283511). The method, boiled down: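 Gain or loss of KCNK1 mRNA is the read-out, quantified by qRT-PCR against three housekeeping genes after 48 h chemical treatment of human HepaRG liver cells. Concentrations ran from 100 uM downward in half-log steps, vehicle 0.5% DMSO.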

Read-out in experiment [3]: Keratin 19 (KRT19), KRT19 (gene 3880)
Nature of the experiment: LTEA_HepaRG_KRT19: Life Technologies and Expression Analysis (LTEA) Assay for Keratin 19 (KRT19) using HepaRG (AID 2283512). In short, it runs like this: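 Readout is qRT-PCR of KRT19 mRNA, normalized to ACTB, GAPDH and POLR2A, from HepaRG cells treated 48 h with eight-point half-log dilutions topping at 100 uM. Activity in either direction is scored relative to 0.5% DMSO vehicle.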

Read-out in experiment [4]: Lipase C (LIPC), LIPC (gene 3990)
In words: LTEA_HepaRG_LIPC: Life Technologies and Expression Analysis (LTEA) Assay for Lipase C (LIPC) using HepaRG (AID 2283514). In short, it runs like this: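 Read-out is LIPC transcript level by TaqMan qRT-PCR, normalized to three housekeeping genes, after 48 h chemical treatment of human HepaRG liver cells. Curves span eight concentrations topping at 100 uM; activity in either direction scored relative to 0.5% DMSO.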

Read-out in experiment [5]: Lipoprotein lipase (LPL), LPL (gene 4023)
Nature of the experiment: LTEA_HepaRG_LPL: Life Technologies and Expression Analysis (LTEA) Assay for Lipoprotein lipase (LPL) using HepaRG (AID 2283515). The method, boiled down: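 Read-out is LPL transcript level by qRT-PCR, normalized to three housekeeping genes and fitted bidirectionally against the DMSO control. Human HepaRG cells received chemicals for 48 h at up to 100 uM.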

Read-out in experiment [6]: MicroRNA 122 (MIR122), gene 406906
Nature of the experiment: LTEA_HepaRG_MIR122: Life Technologies and Expression Analysis (LTEA) Assay for MicroRNA 122 (MIR122) using HepaRG (AID 2283516). Also: the transcript read is the microRNA miR-122. The method, boiled down: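 HepaRG, 48 h exposure, 8-pt half-log from 100 uM, 0.5% DMSO; TaqMan qRT-PCR; bidirectional fit vs DMSO.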

Read-out in experiment [7]: matrix metalloproteinase-10 (MMP10), MMP10 (gene 4319)
In words: LTEA_HepaRG_MMP10: Life Technologies and Expression Analysis (LTEA) Assay for matrix metalloproteinase-10 (MMP10) using HepaRG (AID 2283517). The method, boiled down:
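Gain or loss of MMP10 mRNA is fitted relative to the 0.5% DMSO vehicle. The human hepatic line HepaRG receives a 48-hour serum-free exposure, in duplicate, with a maximum concentration of 100 uM.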

Read-out in a further experiment: MYC, MYC (gene 4609)
Nature of the experiment: LTEA_HepaRG_MYC: Life Technologies and Expression Analysis (LTEA) Assay for MYC using HepaRG (AID 2283518). The method, boiled down:
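Expression changes were scored by TaqMan qRT-PCR with ACTB, GAPDH and POLR2A normalization. Cultures in serum-free induction medium received duplicate 8-point concentration series, highest 100 uM, for 48 h; DMSO (0.5%) served as baseline.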

Read-out in experiment [8]: matrix metalloproteinase-3 (MMP3), MMP3 (gene 4314)
In words: LTEA_HepaRG_MMP3: Life Technologies and Expression Analysis (LTEA) Assay for matrix metalloproteinase-3 (MMP3) using HepaRG (AID 2283519). In short, it runs like this: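 HepaRG, human; 48 h dosing, 8 conc. (max 100 uM, half-log), duplicate, 0.5% DMSO. Readout: MMP3 transcript by Fluidigm TaqMan qRT-PCR, ACTB/GAPDH/POLR2A-normalised. Gain or loss fitted vs DMSO.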

Read-out in experiment [9]: Protein phosphatase 2A (PPP2R4), PTPA (gene 5524)
Nature of the experiment: LTEA_HepaRG_PPP2R4: Life Technologies and Expression Analysis (LTEA) Assay for Protein phosphatase 2A (PPP2R4) using HepaRG (AID 2283522). In short, it runs like this:
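Gene-expression endpoint in HepaRG hepatic cells: 48 h treatment across eight half-log concentrations up to 100 uM in 0.5% DMSO. PPP2R4 mRNA by qRT-PCR, normalized to three endogenous control genes.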

Read-out in experiment [10]: Phosphatase and tensin (PTEN), PTEN (gene 5728)
In words: LTEA_HepaRG_PTEN: Life Technologies and Expression Analysis (LTEA) Assay for Phosphatase and tensin (PTEN) using HepaRG (AID 2283523). In short, it runs like this: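 Read-out is PTEN transcript level by multiplexed TaqMan qRT-PCR after 48 h chemical treatment of human HepaRG cultures in serum-free induction medium. Concentrations spanned 100 uM downward in half-log steps, 0.5% DMSO throughout; activity fitted in both directions against vehicle.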

Read-out in experiment [11]: solute carrier (SLC22A1), SLC22A1 (gene 6580)
Nature of the experiment: LTEA_HepaRG_SLC22A1: Life Technologies and Expression Analysis (LTEA) Assay for solute carrier (SLC22A1) using HepaRG (AID 2283524).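 As to AC50: differentiated human HepaRG liver cells in serum-free induction medium.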 In short, it runs like this:
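HepaRG (human liver line), 48 h dosing in serum-free induction medium; 8 conc., half-log down from 100 uM, 0.5% DMSO vehicle, duplicates. Endpoint: SLC22A1 mRNA, qRT-PCR, housekeeping-normalized; gain/loss fit vs DMSO.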

Read-out in experiment [12]: NAD(P)H dehydrogenase [quinone] 1 (NQO1), NQO1 (gene 1728)
Nature of the experiment: LTEA_HepaRG_NQO1: Life Technologies and Expression Analysis (LTEA) Assay for NAD(P)H dehydrogenase [quinone] 1 (NQO1) using HepaRG (AID 2283526). In short, it runs like this:
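Human HepaRG hepatic cells received chemicals for 48 h in serum-free induction medium with 0.5% DMSO, up to 100 uM. Expression was assessed by TaqMan qRT-PCR against housekeeping controls and fitted bidirectionally against DMSO.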

Read-out in experiment [13]: Nuclear factor erythroid 2-related factor 2 (Homo sapiens) (UniProt Q16236)
In words: LTEA_HepaRG_NFE2L2: Life Technologies and Expression Analysis (LTEA) Assay for Nuclear factor erythroid 2-related factor 2 (NFE2L2) Transcription Factor using HepaRG (AID 2283527). The method, boiled down:
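Transcript level of NFE2L2 is the read-out, measured by microfluidic TaqMan qRT-PCR and normalized to three housekeeping genes. Human HepaRG cultures received test chemical for 48 h at up to 100 uM in half-log steps. Gain or loss of signal is fitted relative to 0.5% DMSO.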

Read-out in experiment [14]: succinate dehydrogenase complex iron sulfur subunit B (SDHB), SDHB (gene 6390)
Nature of the experiment: LTEA_HepaRG_SDHB: Life Technologies and Expression Analysis (LTEA) Assay for succinate dehydrogenase complex iron sulfur subunit B (SDHB) using HepaRG (AID 2283528). In short, it runs like this: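 SDHB transcript level read by TaqMan qRT-PCR, housekeeping-normalised (ACTB, GAPDH, POLR2A), after 48 h chemical treatment of plated HepaRG cells; eight concentrations top 100 uM, half-log steps, 0.5% DMSO, duplicates; fitted both directions against DMSO.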

Read-out in experiment [15]: Signal transducer and activator of transcription 3 (Homo sapiens) (UniProt P40763)
Nature of the experiment: LTEA_HepaRG_STAT3: Life Technologies and Expression Analysis (LTEA) Assay for Signal transducer and activator of transcription (STAT3) using HepaRG (AID 2283529). The method, boiled down:
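Read-out is STAT3 mRNA level by qRT-PCR, normalized to three housekeeping genes, in human HepaRG liver cells treated for 48 h. Concentrations ran from 100 uM downward in half-log steps; curves were fitted for gain or loss relative to 0.5% DMSO.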

Read-out in experiment [16]: Nuclear factor NF-kappa-B p105 subunit (Homo sapiens) (UniProt P19838)
Nature of the experiment: LTEA_HepaRG_NFKB1: Life Technologies and Expression Analysis (LTEA) Assay for Nuclear Factor Kappa B Subunit 1 (NFKB1) using HepaRG (AID 2283521).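 Also: differentiated human HepaRG liver cells in serum-free induction medium.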 The method, boiled down:
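NFKB1 transcript was measured by TaqMan qRT-PCR on Fluidigm arrays, normalised to three housekeeping genes and fitted in both directions against 0.5% DMSO. HepaRG cells were dosed in duplicate for 48 h in serum-free induction medium, eight half-log steps from 100 uM.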

Sequence of Nuclear factor erythroid 2-related factor 2 (Homo sapiens) (Q16236 whole entry, looked up): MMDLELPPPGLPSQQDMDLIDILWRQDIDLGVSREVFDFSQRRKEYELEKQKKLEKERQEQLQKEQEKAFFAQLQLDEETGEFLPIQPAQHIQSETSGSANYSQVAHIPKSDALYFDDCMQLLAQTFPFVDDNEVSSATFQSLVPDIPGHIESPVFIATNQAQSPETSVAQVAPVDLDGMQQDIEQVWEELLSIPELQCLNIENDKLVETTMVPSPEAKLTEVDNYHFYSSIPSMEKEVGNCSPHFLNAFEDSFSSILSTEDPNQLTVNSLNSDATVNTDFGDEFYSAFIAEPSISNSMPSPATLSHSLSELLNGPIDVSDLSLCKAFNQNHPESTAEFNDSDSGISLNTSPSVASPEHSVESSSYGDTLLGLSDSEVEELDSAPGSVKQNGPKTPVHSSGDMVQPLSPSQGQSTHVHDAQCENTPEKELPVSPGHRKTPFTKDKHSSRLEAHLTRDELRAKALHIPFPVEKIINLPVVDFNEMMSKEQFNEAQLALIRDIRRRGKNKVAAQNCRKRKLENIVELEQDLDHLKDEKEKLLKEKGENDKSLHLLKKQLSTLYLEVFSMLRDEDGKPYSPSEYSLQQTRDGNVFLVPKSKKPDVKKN
Sequence of Signal transducer and activator of transcription 3 (Homo sapiens) (P40763 whole entry, looked up): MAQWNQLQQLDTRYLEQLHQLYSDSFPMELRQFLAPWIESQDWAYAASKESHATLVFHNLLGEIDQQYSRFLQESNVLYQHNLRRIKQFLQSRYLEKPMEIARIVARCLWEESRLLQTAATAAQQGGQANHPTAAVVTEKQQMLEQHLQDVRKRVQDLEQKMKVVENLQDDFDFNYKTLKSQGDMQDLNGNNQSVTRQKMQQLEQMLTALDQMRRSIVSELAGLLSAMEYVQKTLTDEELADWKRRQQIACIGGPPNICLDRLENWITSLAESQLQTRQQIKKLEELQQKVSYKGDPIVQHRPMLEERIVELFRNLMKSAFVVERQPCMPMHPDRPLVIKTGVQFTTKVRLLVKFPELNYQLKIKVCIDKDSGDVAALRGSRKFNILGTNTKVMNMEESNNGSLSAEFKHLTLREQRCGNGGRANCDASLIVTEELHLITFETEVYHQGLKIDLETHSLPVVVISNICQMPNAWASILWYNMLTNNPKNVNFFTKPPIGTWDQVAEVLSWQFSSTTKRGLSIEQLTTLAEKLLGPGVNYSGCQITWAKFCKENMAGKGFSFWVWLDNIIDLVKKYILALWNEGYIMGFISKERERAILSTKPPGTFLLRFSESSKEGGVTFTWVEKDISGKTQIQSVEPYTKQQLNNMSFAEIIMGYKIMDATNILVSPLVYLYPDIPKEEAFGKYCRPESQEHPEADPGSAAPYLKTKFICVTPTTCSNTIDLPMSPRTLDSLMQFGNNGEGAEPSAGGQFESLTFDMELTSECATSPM
Sequence of Nuclear factor NF-kappa-B p105 subunit (Homo sapiens) (P19838 whole entry, looked up): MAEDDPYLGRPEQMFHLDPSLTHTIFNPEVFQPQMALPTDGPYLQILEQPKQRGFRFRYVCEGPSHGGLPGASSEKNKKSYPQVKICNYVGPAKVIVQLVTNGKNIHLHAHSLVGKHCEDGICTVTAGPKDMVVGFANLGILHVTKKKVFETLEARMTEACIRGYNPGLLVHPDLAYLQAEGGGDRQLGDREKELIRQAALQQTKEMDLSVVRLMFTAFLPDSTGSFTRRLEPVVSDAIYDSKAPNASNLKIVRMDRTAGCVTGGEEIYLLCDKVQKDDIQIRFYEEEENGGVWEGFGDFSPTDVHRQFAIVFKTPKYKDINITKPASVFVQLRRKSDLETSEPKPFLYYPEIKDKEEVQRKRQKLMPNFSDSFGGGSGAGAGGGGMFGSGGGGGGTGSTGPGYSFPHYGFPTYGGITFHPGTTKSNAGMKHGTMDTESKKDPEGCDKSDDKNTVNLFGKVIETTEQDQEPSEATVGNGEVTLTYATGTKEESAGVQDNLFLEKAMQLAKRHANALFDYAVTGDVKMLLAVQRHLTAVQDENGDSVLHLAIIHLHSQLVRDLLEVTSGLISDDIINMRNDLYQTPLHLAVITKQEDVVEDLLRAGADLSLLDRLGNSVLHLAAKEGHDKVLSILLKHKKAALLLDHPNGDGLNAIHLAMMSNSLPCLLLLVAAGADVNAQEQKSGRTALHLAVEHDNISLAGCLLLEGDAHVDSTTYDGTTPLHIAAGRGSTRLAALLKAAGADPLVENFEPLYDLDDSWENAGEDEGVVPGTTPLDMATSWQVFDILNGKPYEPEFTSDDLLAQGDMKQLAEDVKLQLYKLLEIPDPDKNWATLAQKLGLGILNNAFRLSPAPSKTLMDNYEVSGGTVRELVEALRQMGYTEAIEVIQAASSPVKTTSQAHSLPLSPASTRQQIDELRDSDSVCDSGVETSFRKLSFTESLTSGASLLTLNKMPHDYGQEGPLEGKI

As for `CNC(=O)/C=C(\C)OP(=O)(OC)OC`, the result in experiment [1], in experiment [2], in experiment [3], in experiment [4], in [5] and in experiment [6] was inactive. For the same compound, the outcome in [7] was “inactive”; with MYC, MYC (gene 4609), “inactive”; in experiment [8], “inactive”; in experiment [9], “inactive”; in experiment [10], “inactive”; in experiment [11] it was “inactive”. In addition, the result in experiment [12], in [13], in experiment [14] and in experiment [15] was inactive.
Regarding `CCCN(CCC)c1c([N+](=O)[O-])cc(C(F)(F)F)cc1[N+](=O)[O-]`, the call in [1], in [2], in experiment [3], in experiment [4], in experiment [5] and in experiment [6] was inactive. Further, the outcome in [7] was “inactive”; with MYC, MYC (gene 4609) it was “inactive”; in experiment [8] it was “inactive”; in experiment [16], “inactive”; in experiment [9], “inactive”; in experiment [10], “inactive”. Besides, the result in experiment [11], in experiment [12], in experiment [13], in experiment [14] and in experiment [15] was inactive.
As for `COP(=O)(OC)OC=C(Cl)Cl`, the call in experiment [1], in [2], in experiment [3], in [4], in experiment [5] and in experiment [6] was inactive. Further, the outcome was “inactive” in experiment [7]; “inactive” with MYC, MYC (gene 4609); “inactive” in [8]; “inactive” in [16]; “inactive” in [9]; “inactive” in experiment [10]. In addition, the call in [11], in [12], in experiment [13], in experiment [14] and in experiment [15] was inactive.
`C#CCN1C(=O)COc2cc(F)c(N3C(=O)C4=C(CCCC4)C3=O)cc21`: the result in experiment [1], in experiment [2], in experiment [3], in [5], in [6] and in experiment [7] was inactive. Moreover, the outcome in the experiment with MYC, MYC (gene 4609) is “inactive”; in experiment [8] it was “inactive”; in experiment [16] it was “inactive”; in experiment [9] it was “inactive”; in experiment [10] it was “inactive”; in [11], “inactive”. In addition, the call in experiment [12], in experiment [13], in [14] and in [15] was inactive. Also, the AC50 in [4] was 26.3 µM (active).
Regarding `OCCOc1ccccc1`, the compound was classed as inactive in experiment [1], in experiment [2], in experiment [3], in experiment [4], in experiment [5] and in experiment [6]. Besides, the outcome in experiment [7] was “inactive”; with MYC, MYC (gene 4609), “inactive”; in experiment [8], “inactive”; in experiment [9] it was “inactive”; in [10], “inactive”; in experiment [11], “inactive”. For the same compound, the compound was classed as inactive in experiment [12], in [13], in experiment [14] and in experiment [15].
As for `CCCN(CCOc1c(Cl)cc(Cl)cc1Cl)C(=O)n1ccnc1`, the half-maximal activity concentration (AC50) in [1] is 87.1 µM (active); in experiment [2], 62 µM (active); in experiment [3], 12.7 µM (active); in [4], 44.3 µM (active); in [5], 25.7 µM (active); in experiment [6], 11.7 µM (active). In addition, the AC50 in experiment [7] was 57.8 µM (active); with MYC, MYC (gene 4609) it was 39.5 µM (active); in experiment [8], 80.2 µM (active); in [10] it was 79.1 µM (active); in experiment [11], 29.5 µM (active); in [13] it was 29.9 µM (active). Also, in [14], the AC50 is 12.1 µM (active). In addition, the outcome in experiment [9], in [12] and in experiment [15] was inactive.

As usually defined, the AC50 is the concentration at which the activity in the assay is half-maximal.
